# Potency and affinity values are given separately.
# What was measured:
# Klebsiella pneumoniae = conditions: Concentration 20 uM; ASSAY_TEST Inhibition of Bacterial Growth; detection method Absorption (OD600); MEDIA CAMHB; plate type 384well; NBS; CORNING #3640; time 18 hr
# Candida albicans = conditions: 20 µM
# Cryptococcus neoformans = conditions: Concentration 20 uM; ASSAY_TEST Inhibition of Fungal Growth; detection method Resazurin; Absorption (OD600-OD570); plate type 384well; NBS; CORNING #3640
Structure (SMILES),Inhibition (Klebsiella pneumoniae) [%],Inhibition (Candida albicans) [%],Inhibition (Cryptococcus neoformans) [%]
Cl.O[C@@H](c1cc(C(F)(F)F)nc2c(C(F)(F)F)cccc12)[C@H]1CCCCN1,-6.56,6.48,1.73
CN1CCCC1CCO[C@](C)(c1ccccc1)c1ccc(Cl)cc1.O=C(O)/C=C/C(=O)O (stereo partly drawn),21.77,1.54,-7.21
O=C(NC1CCCCC1)N1CCN(Cc2ccc3c(c2)OCO3)CC1,10.77,0.64,-16.64
Cc1ccc(NC(=O)CC2COc3ccccc3O2)cc1Cl (stereo not drawn),11.14,2.65,-13.17
Cc1nn(C)cc1C(C)Nc1nncc(-c2ccc(C(F)(F)F)cc2)n1 (stereo not drawn),3.18,3.9,-5.79
Cl.NCCCC(N)(C(=O)O)C(F)F.O (stereo not drawn) [EFLORNITHINE HYDROCHLORIDE],11.19,2.7,-9.22
CC(C(=O)N1CCCC1)N1CCN(S(=O)(=O)c2ccc(C(C)(C)C)cc2)CC1 (stereo not drawn),0.26,2.42,-10.06
O=C(Cn1ccnc1[N+](=O)[O-])NCc1ccccc1 [BENZNIDAZOLE],18.48,2.82,-2.09
Clc1ccc(Cl)c(CO[C@H]2CCCC[C@@H]2n2ccnc2)c1,15.52,2.99,2.84
Cc1cc(NCC(C)C)c2[nH]nc(-c3ccccc3)c2n1,16.32,0.11,-5.87
c1ccc(Oc2ccc(-c3cc(N4CCOCC4)[nH]n3)cc2)cc1,8.77,5.83,-7.11
CC(Oc1cccc(Cl)c1)C(=O)Nc1ccc2oc(-c3ccncc3)nc2c1 (stereo not drawn),9.56,6.74,-15
FC(F)(F)c1nnc2ccc(Cl)nn12,7.1,2.55,2.75
Cc1ccc(NC(=O)c2nc[nH]c2C(=O)Nc2nc3ccccc3[nH]2)c(C)c1,13.9,23.3,-8.94
CS(=O)(=O)c1ccc(C(=O)N(CC2CCCO2)c2nc3ccccc3s2)cc1[N+](=O)[O-] (stereo not drawn),7.4,3.23,-10.33
CCc1ccccc1-n1c(C)cn2c3c(=O)n(C(C(=O)OC)C(C)C)c(=O)n(C)c3nc12 (stereo not drawn),8.42,0.33,-8.91
CC(C)=CCC/C(C)=C\CNCCNC1C2CC3CC(C2)CC1C3 (stereo not drawn),18.7,2.31,16.24
COC(=O)c1c(NC(=O)c2c(F)c(F)c(F)c(F)c2F)sc2c1CCCCC2,11.31,6.8,-13.49
C[C@H](C(N)=O)N1CCCC[C@H]1c1ccc(OCc2cccc(F)c2)cc1,11.66,2.64,-9.53
CC(C)(C)CN1C(=O)C(c2ccccc2)(c2ccccc2)N=C1N,14.16,3.38,1.98
Cc1ccc(-c2cc(C(=O)Nc3cccnc3)c3cc(Br)ccc3n2)cc1,15.62,4.34,-8.45
COc1ccc(-c2cc(NC(=O)c3ccc(F)cc3Cl)ccc2OC)cc1,14.44,5.2,8.48

Structure (SMILES),Inhibition (Klebsiella pneumoniae) [%],Inhibition (Candida albicans) [%],Inhibition (Cryptococcus neoformans) [%]
COc1ccc(C2CC(c3cccs3)=NN2C(=O)c2ccco2)cc1OC (stereo not drawn),20.7,5.76,-8.05
NS(=O)(=O)c1cccc(-c2ccc3ncc(N4CCOCC4)nc3c2)c1,17.56,4.12,-9.08
Cc1cc(O)nc(-n2nc(C)cc2C)n1,12,69.6,-1.19
OCc1ccc(-c2cncc(Nc3cccc(Cl)c3)c2)cc1,12.75,4.13,-14.16
c1ccc(Oc2ccc(-c3cc(CN4CCOCC4)[nH]n3)cc2)cc1,7.99,4.1,-6.41
Cc1ccc(S(=O)(=O)Nc2ccc(CN3CCN(C(=O)c4cccc(C#N)c4)CC3)cc2)cc1,10.93,-0.01,-7.61
CC1=Nc2ccc(Cl)cc2C(c2ccccc2)N1CCNC(=O)CN(C)C (stereo not drawn),16.36,1.95,10.1
CCCNC(=O)N1CCC2(CC1)CC(=O)c1cc(C)ccc1O2,17.38,2.86,-8.06
Nc1nccc2ccc(-c3ccc4nccn4c3)cc12,18.72,2.07,-1.17
COc1nc2ccc(Br)cc2cc1[C@@H](c1ccccc1)[C@@](O)(CCN(C)C)c1cccc2ccccc12.O=C(O)C(F)(F)F,17.53,4.38,56.58
Cc1ccc2nc(Cl)c(CNCc3cccs3)cc2c1,1.61,2.37,-15.9
CCc1ccc(C(NCc2nc(N)nc(N(C)C)n2)C(C)C)cc1 (stereo not drawn),-6.55,5.01,-4.27
Cc1ccc(S(=O)(=O)n2cc(-c3ccnc(N)c3)c3cc(Br)cnc32)cc1,7.11,37.1,-2.21
O=C(c1[nH]nc2c1CCCC2)N1CCN(Cc2ccc3c(c2)OCO3)CC1,7.71,2.93,-11.77
FC(F)(F)c1ccc(N(c2cccnc2)C2CCN(c3ccc(C(F)(F)F)cn3)CC2)cc1,14.96,2.59,-3.19
COc1cc(C2=NCCN2)ccc1-c1cn(-c2cccc(C3=NCCN3)c2)nn1,15.15,2.69,3.58
Nc1ccc(C(=O)Nc2ccc(-c3nc4ccccc4o3)cc2)cc1,7.66,15.1,-12.24
CC(C)(C)c1ccc(N[C@@H]2CCCC[C@H]2NC(=O)c2ccco2)cc1,-12.61,5.24,-2.08
CCn1ncc2c(NC3CCOCC3)c(CNC(=O)c3ccnn3C)c(C)nc21,-4.12,0.07,-8.07
Nc1nc(N)c2c3c(sc2n1)CN(Cc1ccccc1)CC3,10.27,2.79,-1.76
Cc1ccc(S(=O)(=O)N2CCN(C(=O)c3cc(-c4ccccc4)n[nH]3)CC2)cc1,-15.32,6.95,-7.39
CS(=O)(=O)c1cccc(-c2cnc3[nH]cc(-c4ccc(CCC(=O)O)cc4)c3c2)c1,6.09,11.3,-4.04

Structure (SMILES),Inhibition (Klebsiella pneumoniae) [%],Inhibition (Candida albicans) [%],Inhibition (Cryptococcus neoformans) [%]
CCC(Sc1nc2ccccc2o1)C(=O)Nc1nccs1 (stereo not drawn),14.47,9.07,-15.51
CS(=O)(=O)c1ccccc1C(=O)N(Cc1ccccc1)c1ccccc1,9.63,3.84,-8.51
CN1CCC(NCc2cccc(-c3ccc(S(=O)(=O)NCc4ccccc4)cc3)c2)CC1,9.08,3.63,-7.83
Cc1ccc(-c2nc(CN(Cc3ccccn3)C(C)C)cs2)o1,14.74,5.03,-5.74
CCCCN(CCCC)c1c(C#N)cc(S(=O)(=O)Nc2ccccc2)cc1C#N,5.16,3.66,-9.03
COc1cc(-c2cc(-c3ccc(S(C)(=O)=O)cc3)cnc2N)ccc1O,7.56,3.91,-7.2
Cc1cc(NC(=O)c2ccc(S(=O)(=O)N(Cc3ccccc3)C(C)C)cc2)no1,8.9,1.89,-4.62
CCN(CC)S(=O)(=O)c1ccc(Cl)c(C(=O)Nc2ccc3nc(C)sc3c2)c1,4.43,3.67,-11.27
CC(=O)Nc1ccc(NC(=O)c2cc(-c3cc(Cl)ccc3O)n[nH]2)cc1,-16.31,54.8,0.66
CCOC(=O)c1cc(-c2csc(Nc3c(C)cc(C)cc3C)n2)on1,16.59,2.27,-12.46
Cc1cccc(Cn2ccc(NC(=O)c3ccc4c(c3)OCO4)n2)c1,15.15,6.79,3.81
COc1ccc(C2=NCCN2)cc1-c1cn(-c2cccc(C3=NCCN3)c2)nn1.O=C(O)C(F)(F)F.O=C(O)C(F)(F)F,17.32,2.35,-2.18
COc1cc(C(F)(F)F)nc2ccc(C)c(N)c12,11.25,6.41,-9.66
OC[C@H]1O[C@@H](n2c3ccc(Cl)cc3c3c(-c4cc5ccccc5o4)ncnc32)C(O)[C@H]1O (stereo partly drawn),8.56,8.5,3.55
CCOC(=O)c1noc(N)c1-c1ccccc1,13.91,3.66,-9.75
N#Cc1nc(-c2ccccc2F)oc1NCCc1ccccc1,12.11,6.96,-3.78
Nc1ncc(-c2cn[nH]c2)cc1-c1nc2cc(Cl)cnc2[nH]1,5.89,4.36,-3.87
Cc1ccc(C(=O)Nc2ccc(S(=O)(=O)O)c3cc(S(=O)(=O)O)cc(S(=O)(=O)O)c23)cc1NC(=O)c1cccc(NC(=O)Nc2cccc(C(=O)Nc3cc(C(=O)Nc4ccc(S(=O)(=O)O)c5cc(S(=O)(=O)O)cc(S(=O)(=O)O)c45)ccc3C)c2)c1 [SURAMIN],17.11,39.2,2.45
CCOC(=O)c1c(NC(=O)c2c(F)c(F)c(F)c(F)c2F)sc(C(N)=O)c1C,11.9,5.2,-6.59
CS(=O)(=O)N1CCC(CCn2nc(Cc3cccc4ccccc34)c3c(N)ncnc32)CC1,2.11,3.38,-7.27
CC(C)/N=c1\cc2n(-c3ccc(Cl)cc3)c3ccccc3nc-2cc1Nc1ccc(Cl)cc1 [CLOFAZIMINE],13.39,5.63,-11.17
COc1ccc(N(CCc2cccc(C)n2)C(C)=O)cc1,13.85,2.97,-4.26

# From ChEMBL document CHEMBL4513149, “CO-ADD screening of MMV (CH) - MMV compounds” (2021)
